Screens deposited in PubChem BioAssay by National Center for Advancing Translational Sciences (NCATS).
Luciferase inh: inhibitors of firefly (Photinus pyralis) luciferase; P08659; purified P. pyralis luciferase, luminescence, biochemical; 76,000 tested, 2.5% active; Potency, µM (highest dose often 115 µM), most hits filed as inhibitors; further: nearly all actives have a fitted effect of over 65% in size
Target sequence (P08659 whole entry, looked up): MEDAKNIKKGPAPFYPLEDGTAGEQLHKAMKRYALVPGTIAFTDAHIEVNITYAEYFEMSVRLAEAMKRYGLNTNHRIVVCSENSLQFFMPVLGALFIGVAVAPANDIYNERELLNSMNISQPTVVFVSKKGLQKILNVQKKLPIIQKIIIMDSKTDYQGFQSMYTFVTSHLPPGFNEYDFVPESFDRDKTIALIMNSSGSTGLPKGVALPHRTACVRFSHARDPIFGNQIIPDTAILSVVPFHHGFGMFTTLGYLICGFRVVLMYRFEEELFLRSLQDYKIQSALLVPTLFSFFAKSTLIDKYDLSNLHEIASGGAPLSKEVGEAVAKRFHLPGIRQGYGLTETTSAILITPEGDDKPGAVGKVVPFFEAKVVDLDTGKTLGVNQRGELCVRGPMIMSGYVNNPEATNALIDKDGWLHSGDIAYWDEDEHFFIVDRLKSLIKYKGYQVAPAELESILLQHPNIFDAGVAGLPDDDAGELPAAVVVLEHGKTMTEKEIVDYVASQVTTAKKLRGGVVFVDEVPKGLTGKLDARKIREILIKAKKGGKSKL
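FLuc 10nM, D-luciferin 10uM, ATP 10uM, Mg acetate 10mM, Tris acetate pH 7.5, Tween/BSA; cpd qHTS; enzyme added last; CCD luminescence.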
IP6K1 inhibitor: blocks human inositol hexakisphosphate kinase 1 | activity change, % (series mostly up to about 58 µM) | Q92551 | 140,000 tested, 0.81% active | IP6K1 kinase, ADP-Glo luminescence, 2 h; active compounds read low; in the data active means activity change below about -25%
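ADP-Glo luminescence measures ADP made by human IP6K1 during a 2 h RT reaction with ATP/IP6 (mix at 1.3 mM/130 uM); top library doses 57.5 and 19.1 uM final.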
HEK293 viab: reduces viability of HEK-293 SNCA reporter cells. HEK-293-SNCA-luc viability, GF-AFC fluorescence, 24 h. Potency, µM (series often up to 57.1 µM), actives largely listed as cytotoxic. 150,000 tested, 0.12% active; further: nearly all actives have a fitted effect of over 30% in size
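HEK-293-SNCA-luc cells (1500/well) plated 24 h, then exposed 24 h to a dilution series; GF-AFC added 30 min at 37C, fluorescence 405/540 nm; normalised to medium-only and DMSO wells, Hill fit.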
3T3 cytotox: NIH 3T3 cell cytotoxicity | NIH 3T3 viability, CellTiter-Glo ATP luminescence, 48-72 h | Potency, µM (titrated, usually from 96.7 µM), usual class: inhibitors | 94,000 tested, 4.3% active | AID 1345082; further: nearly all actives have a fitted effect of over 55% in size
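NIH 3T3 cells at 400 cells/well received 23 nL of compound by pintool and were incubated 48 or 72 h at 37 °C. Viability was read as ATP-coupled CellTiter-Glo luminescence.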
HEK cytotox: HEK 293 cell cytotoxicity. 94,000 tested, 6.6% active. Potency, µM (titrated, usually from 115 µM), most hits filed as inhibitors. AID 1345083. HEK 293 viability, ATP luminescence (CellTiter-Glo), 48-72 h; further: nearly all actives have a fitted effect of over 60% in size
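ATP-coupled CellTiter-Glo luminescence served as viability read-out, recorded 10 min after reagent addition at room temperature. HEK 293 cells, 250 cells/well, had been incubated with pintool-transferred compound for 48 or 72 hr at 37 degree Celsius.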
SNCA expr inhib: SNCA gene expression inhibition; HEK-293 SNCA-luciferase knock-in, luminescence, 24 h; Potency, µM (doses to about 57.2 µM), most hits filed as inhibitors; 140,000 tested, 0.17% active; AID 1671194; further: nearly all actives have a fitted effect of over 45% in size
Each line names hits and unclear results; the compound was inactive in the other large screens. An excerpt weighted towards active compounds, which were near 7.3% of everything screened. Unless noted, the call rests on the fitted dose curve; in most records, active means well fitted curve in the direction sought with a large enough effect; inconclusive means small, poorly fitted or top-dose-only effect, or another doubt; inactive means no such curve, though single readings can be large; an effect the other way counts as inactive or inconclusive.

O=C(NCC1Cn2cccc2CN1Cc1ccccc1)c1cncc(Br)c1 (centres undefined)	3T3 cytotox inconclusive, HEK cytotox 89µM
CN(C)C[C@@H]1CN(Cc2ccccc2)C[C@H]1NC(=O)c1nn(C)c2ccccc12	3T3 cytotox inconclusive, HEK cytotox 40µM (no result: Luciferase inh)
CCOC(=O)c1ccc(NC(=O)Cn2ccn3nc4c(c3c2=O)CCCCC4)cc1	3T3 cytotox inconclusive, HEK cytotox 45µM
CC(C(=O)N1CC(Oc2ccc(-c3noc(-c4ccncc4)n3)cc2)C1)c1ccccc1 (centres undefined)	HEK293 viab inconclusive, 3T3 cytotox 25µM, HEK cytotox inconclusive, SNCA expr inhib inconclusive (no result: Luciferase inh)
Cc1ccc(CN2CCc3nc(C(=O)Nc4ccc(Cl)cc4)oc3CC2)cc1	3T3 cytotox inconclusive, HEK cytotox inconclusive
Cc1ccc(-c2noc(-c3nc(C4CC4)no3)n2)cc1	none
COCCN1Cc2ccc(NCc3ccccc3)nc2C(C)(C(=O)Nc2cccnc2)C1 (centres undefined)	3T3 cytotox inconclusive, HEK cytotox inconclusive
CCn1cc(CN(C)C(=O)c2cc(-c3ccc(OC)cc3)cn2CC)c(C)n1	Luciferase inh 40µM, 3T3 cytotox inconclusive, HEK cytotox 35µM
Clc1ccc(C2Cn3nnc(-c4nc(-c5ccc6c(c5)OCO6)no4)c3CO2)cc1 (centres undefined)	none
O=C(NCc1ccccc1)c1ccccc1OC1CN(Cc2cccc(F)c2)C1	HEK293 viab inconclusive, 3T3 cytotox inconclusive, HEK cytotox 28.2µM, SNCA expr inhib inconclusive
COCc1ccc2c(c1)c(OC(C)(C)C(=O)N1CCOCC1)nn2Cc1cccc(OC)c1	3T3 cytotox 4µM
COc1ccc(-c2ccnc(-c3nnc(C)n3C3CCCCC3)c2)cc1OC	3T3 cytotox inconclusive, HEK cytotox inconclusive
O=C(Cc1ccc(F)cc1)N1CCN(c2nccc(Nc3ccccc3Cl)n2)CC1	3T3 cytotox 28.2µM, HEK cytotox 39.8µM (no result: Luciferase inh)
Cc1ccc(C(=O)N2CCC3(CC2)COc2ccccc2C(=O)N3)cc1	none
Cc1ccccc1C(=O)N1CCC(C(=O)N2CCCC2c2nc3ccncc3[nH]2)CC1 (centres undefined)	none (no result: Luciferase inh)
O=C(c1cccc(O)c1)N1CC(CNc2ccccc2)C2(C1)CN(c1ccccc1)C2 (centres undefined)	3T3 cytotox 50.1µM, HEK cytotox 63.1µM, SNCA expr inhib inconclusive
CC1=C[C@@H](CNC(=O)C2CCC2)[C@H](C(C)C)C[C@H]1Cc1nc2ccc(F)cc2[nH]1	HEK293 viab inconclusive, 3T3 cytotox 40µM, HEK cytotox 28µM
COCCc1noc(-c2nc(-c3ccccc3F)no2)n1	Luciferase inh 28µM
O=C(c1ccc(Cl)cc1)N1CC2(CCCN(C3COC3)C2)Cc2ccccc21 (centres undefined)	HEK cytotox inconclusive, SNCA expr inhib inconclusive (no result: Luciferase inh)
CN(C(=O)Cc1ccc(F)cc1)C1CCCc2ccccc21 (centres undefined)	HEK cytotox 100µM
N#Cc1cccc(CN2CC(CNc3ccccc3)C3(C2)CN(c2ccccc2)C3)c1 (centres undefined)	HEK cytotox inconclusive
Cc1ccc(C(=O)N2CCC3(CC2)CC(=O)c2ccc(Cl)cc2O3)cc1	3T3 cytotox 35µM, HEK cytotox inconclusive
Cc1cc(Cl)ccc1NC(=O)N1C[C@H](c2nc(-c3cccnc3)no2)[C@@H](C)C1	HEK cytotox 45µM
Cc1ccsc1C(=O)N1CCC2(CC1)NCCc1c2[nH]c2ccccc12	HEK cytotox 45µM
CC1Oc2ccc(NC(=O)c3ccccc3F)cc2CN(Cc2ccccc2F)C1=O (centres undefined)	3T3 cytotox inconclusive, HEK cytotox inconclusive
COc1ccc(-c2cc(C(=O)NC3CC3)c3c(C)nn(-c4ccccc4)c3n2)cc1	3T3 cytotox 22µM, HEK cytotox inconclusive (no result: Luciferase inh)
CNC(=O)c1cccc(-c2cnc3[nH]cc(CC(=O)Nc4ccccc4C)c3c2)c1	Luciferase inh inconclusive, 3T3 cytotox inconclusive, HEK cytotox inconclusive
O=C(NC1C[C@H]2CC[C@@H](C1)N2C(=O)Nc1ccc2c(c1)OCCO2)c1ccc(F)cc1 (some centres undefined)	none (no result: Luciferase inh)
CN(C)C[C@@H]1CN(Cc2ccccn2)C[C@H]1NC(=O)c1ccc(Cl)cc1	HEK cytotox inconclusive
CN(Cc1ccc(F)cc1)C1CCCc2ccccc21 (centres undefined)	none
CCCN1CCC2(Cc3ccccc3CN(C(=O)C(C)C)C2)C1 (centres undefined)	HEK cytotox inconclusive (no result: Luciferase inh)
COc1ccc(CN2Cc3[nH]nc(-c4ccc(C(=O)N5CCOCC5)cc4)c3CC2=O)cc1	HEK cytotox 79µM
COc1ccccc1-c1cccc(CN2CCCC(C(=O)NC3CCOC3)C2)c1 (centres undefined)	3T3 cytotox inconclusive, HEK cytotox inconclusive (no result: Luciferase inh)
CC1CCC(NC(=O)c2cc(-c3ccc[nH]3)n[nH]2)CC1 (centres undefined)	Luciferase inh inconclusive
CC(C)NC(=O)c1ccc(CC2CCN(C)CC2)cc1	none
Cc1ccc(-c2ccc3nnc(CNC(=O)c4cc(F)ccc4Cl)n3n2)cc1	3T3 cytotox inconclusive, HEK cytotox 32µM
O=C1NC(=NC2CCCC2)C2(CCN([S+](=O)([O-])c3ccccc3)CC2)N1c1cccnc1	none (no result: Luciferase inh)
O=C(Cc1c[nH]c2ccccc12)N1CCC(c2nc(CCOCC3CCCC3)no2)C1 (centres undefined)	3T3 cytotox inconclusive, HEK cytotox inconclusive, SNCA expr inhib 20µM
Cc1oc2ccn(Cc3ccc(F)cc3)c(=O)c2c1C(=O)NC1CCCCCC1	3T3 cytotox inconclusive, HEK cytotox 35µM
Cc1ccccc1Cc1noc(-c2nc(-c3ccccc3F)no2)n1	Luciferase inh inconclusive
O=C(Cc1cccc(F)c1)N1CCC(N2C(=O)C3(CCCCC3)C2c2ccccc2)CC1 (centres undefined)	3T3 cytotox inconclusive, HEK cytotox inconclusive (no result: Luciferase inh)
COc1ccc(CC2(CO)CCN(c3cc(OC)nc(N)n3)CC2)cc1	HEK cytotox 45µM
Cc1ccc(NC(=O)c2cc(-c3ccc[nH]3)n[nH]2)cc1F	Luciferase inh 8.9µM, 3T3 cytotox inconclusive, HEK cytotox inconclusive
COCCCNc1ncccc1-c1cc(-c2ccccc2)nc2c(C)noc12	3T3 cytotox inconclusive, HEK cytotox 112µM
COc1cc(NC(=O)C2CCc3sc(C(=O)N4CCOCC4)cc3C2)cc(OC)c1 (centres undefined)	HEK cytotox inconclusive
COc1ccc(NC(=O)C2(C)CN(C)Cc3ccc(NCc4ccccc4)nc32)cc1 (centres undefined)	3T3 cytotox 45µM, HEK cytotox inconclusive
CN(C)C(=O)CNC(=O)c1cccc(-c2ccc(C(F)(F)F)cc2)c1	3T3 cytotox inconclusive, HEK cytotox 40µM, SNCA expr inhib inconclusive (no result: Luciferase inh)
